# The full list was thinned out, with hits kept by preference.
# NS1 function inh: blocks influenza NS1 protein function. Potency, µM (series often up to 46.1 µM), for inactives: top-dose activity, positive = more growth. actives 0.4% (n = 270,000). AID 2326; note: potency is the fitted concentration of half-maximal effect; actives are rising curves; nearly all actives have a fitted effect of over 50% in size
#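 Growth recovery, yeast-based: influenza A NS1 expressed in S. cerevisiae causes slow growth, and suppressors are detected by OD600. The parent strain without NS1 is used as positive control.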
# LmPK inhibitor: LmPK (Leishmania mexicana) enzyme inhibition; purified LmPK, Kinase-Glo ATP luminescence, 1 h; Q27686; Potency, µM (doses to about 57.5 µM), without a hit: at the top dose activity change, negative = inhibition, hits mostly inhibitors; actives 0.37% (n = 290,000); active = well fitted curve in the direction sought with a large enough effect; an effect the other way counts as inactive or inconclusive; note: potency is the fitted concentration of half-maximal effect; % is set by controls: 0 for no effect and ±100 for the full control effect
# Target sequence (Q27686 whole entry, looked up): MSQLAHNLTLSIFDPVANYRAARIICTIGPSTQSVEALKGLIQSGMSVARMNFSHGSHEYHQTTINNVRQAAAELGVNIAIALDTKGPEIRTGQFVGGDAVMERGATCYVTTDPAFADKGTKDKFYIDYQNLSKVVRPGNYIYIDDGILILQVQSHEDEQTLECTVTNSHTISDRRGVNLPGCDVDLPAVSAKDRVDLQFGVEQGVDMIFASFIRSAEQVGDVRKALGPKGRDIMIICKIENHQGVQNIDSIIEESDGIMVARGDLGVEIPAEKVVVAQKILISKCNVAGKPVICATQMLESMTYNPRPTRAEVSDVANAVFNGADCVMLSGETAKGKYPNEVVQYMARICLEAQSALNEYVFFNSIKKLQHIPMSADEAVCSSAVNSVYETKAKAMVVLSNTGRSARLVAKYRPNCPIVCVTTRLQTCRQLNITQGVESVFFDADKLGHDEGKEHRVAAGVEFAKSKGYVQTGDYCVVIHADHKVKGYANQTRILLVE
#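 Purified LmPK (0.1 nM) converted ADP (0.1 mM) to ATP with PEP (0.5 mM) in imidazole buffer pH 7.2 with KCl and MgCl2, 1 h at room temperature. ATP was read by Kinase-Glo luminescence; data normalized to uninhibited and no-enzyme controls.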
# Cycloheximide cs: counter-screen for Shiga toxin inhibitors: cycloheximide protein synthesis inhibition. cell reporter, cycloheximide protein synthesis inhibition counterscreen. max response, %. actives 12% (n = 300,000). AID 2314; in the data active = max response mostly above about 13%, no sharp cut-off; inactive = mostly below about 14%; note: read at 38.3 µM for the half of the compounds with a filed dose; 0% is about no effect
# Tb PYK inh: T. brucei pyruvate kinase inhibition; Q57TT1; TbPYK enzyme, Kinase-Glo Plus ATP luminescence, 45 min; Potency, µM (doses to about 76.8 µM), for inactives: at the top dose activity, negative = inhibition, usual class: inhibitors; actives 0.12% (n = 410,000); AID 624173; active = well fitted curve in the direction sought with a large enough effect; an effect the other way counts as inactive or inconclusive; note: potency is the fitted concentration of half-maximal effect; % is set by controls: 0 for no effect and ±100 for the full control effect; nearly all actives have a fitted effect of over 50% in size
#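 Readout: single end-point luminescence (Kinase-Glo Plus, 10 min). Reaction conditions were TbPYK/substrate plus 130 uM ADP, 45 min at RT, pH 7.2 TEA buffer. No-enzyme wells served as controls, and data were normalized before concentration-response fitting.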
# SARS PLpro yeast: inhibitors of SARS-CoV papain-like protease in yeast | Potency, µM (doses to about 32.9 µM), for inactives: at the highest dose activity, positive = growth rescue, actives largely listed as activators | S. cerevisiae expressing SARS-CoV PLpro, growth rescue | actives 0.19% (n = 330,000); note: potency is the fitted concentration of half-maximal effect; 0% is about no effect; nearly all actives have a fitted effect of over 55% in size
# Shiga toxin inh: inhibitors of Shiga toxin in Vero cells; Vero cells, Shiga toxin protein synthesis inhibition reporter; inhibition, % at 38.7 µM; actives 9.2% (n = 290,000); AID 2315; in the data active = inhibition mostly above about 28%, no sharp cut-off; inactive = mostly below about 43%; note: 0% is about no effect
# Active calls of the source: *; x = not tested or not shown; + = active, no number. Unless noted, calls come from the whole dose curve.
SMILES,NS1 function inh,LmPK inhibitor,Cycloheximide cs,Tb PYK inh,SARS PLpro yeast,Shiga toxin inh
CC1SCC(NC(=O)c2ccccc2Cl)CS1 (configuration not stated),3%,2%,53*,0%,-2%,74*
COc1cccc(NC(=O)C2CCN(Cc3cnn(-c4ccccc4)c3-n3cccc3)CC2)c1,10%,0%,51*,-8%,7%,73
COc1ccc(Cn2c(=O)c3ccccc3n3c(-c4ccc(C)cc4)nnc23)cc1,x,x,x,1%,x,x
O=C(CN1CCN(c2ncccn2)CC1)N1CCc2ccccc21,4%,-2%,-4,6%,-4%,-4
CCc1ccccc1NC1=NCC(=O)N1Cc1ccc2c(c1)OCO2,-12%,2%,-3,-4%,-18%,-6
CCOC(=O)[C@@H]1[C@H]2COc3cc(OC)ccc3[C@H]2N2C(=O)N(c3ccc(OC)cc3)C(=O)[C@]12C,x,x,x,-8%,8%,x
Cn1cc(Br)c(C(=O)NNC(=O)Cc2ccc(Cl)cc2)n1,13%,9%,-2,6%,1%,1
O=[N+]([O-])c1cccc(-c2noc(COc3ccccc3)n2)c1,x,0%,27*,-3%,2%,43
O=C(O)c1cc(S(=O)(=O)Nc2ccc3c(c2)OCCO3)c(Cl)cc1Cl,-1%,-1%,73*,1%,1%,137*
COc1ccc(C2CC(=O)N(C)c3ccccc3S2)cc1 (configuration not stated),x,0%,38*,2%,-6%,124*
Cc1ccc(/C=C2/SC(=S)N(CCC(=O)N3CCOCC3)C2=O)cc1,-17%,7%,16*,-5%,1%,23
CCOc1ccc(OCC)c(NS(=O)(=O)c2cc(-c3onc(C)c3C)ccc2OC)c1,x,x,x,1%,x,x
c1ccn(-c2ccc(-c3ccn[nH]3)cc2)c1,x,-5%,37*,-3%,-3%,91*
CCN(c1ccc(OC)cc1)S(=O)(=O)c1nnc(NC(=O)c2ccco2)s1,5%,-9%,-2,-7%,-4%,-9
COc1ccc(C2=NN(C(C#N)c3ccc(OC)c(OC)c3)C(c3ccccc3)C2)cc1 (configuration not stated),12%,-4%,43*,-4%,23%,113*
CCCCn1c(O)c(/C=N/NC(=O)c2ccncc2)c(=O)[nH]c1=O,-1%,-3%,7,-4%,0%,18
COc1ccc(C2CC(=O)c3sc(NC(C)=O)nc3C2)cc1 (configuration not stated),18%,2%,20*,3%,19%,+
O=C([C@@H]1Cc2ccccc2CN1)N1CCN(Cc2ccccc2)CC1,1%,-15%,-2,8%,1%,-3
CCN(CC)C1CCN(C(=O)c2cc(COc3ccc(F)cc3Cl)on2)C1 (configuration not stated),4%,-1%,20,6%,-1%,3
CCCCNC(=O)C1c2ccccc2OCC(=O)N1CCc1c[nH]c2ccccc12 (configuration not stated),x,x,x,2%,x,x
CC(C)C(=O)Nc1ccc(C(=O)Nc2nnc(C(C)C)s2)cc1,1%,4%,31,1%,1%,44*
CC(C)Oc1cccc(C(=O)NC(=S)Nc2ccccc2)c1,-5%,2%,94*,-1%,-33%,120*
C=CCn1c(C)cc(C(=O)CSc2nc3ccccc3[nH]2)c1C,0%,-11%,34*,-10%,-12%,69*
COc1cc(SC)ccc1C(=O)NCc1ccc(C)cc1,-65%,5%,16*,6%,-14%,31
O=C(Oc1cccc2cccnc12)c1cccs1,-148%,10%,21*,6%,-37%,41
SMILES,NS1 function inh,LmPK inhibitor,Cycloheximide cs,Tb PYK inh,SARS PLpro yeast,Shiga toxin inh
N#Cc1ccc(Cl)cc1NC(=O)CNCc1cccs1,4%,-3%,7,35%,0%,13
COC(=O)c1ccc(N2CCOCC2)c(F)c1,5%,0%,7,4%,3%,16
COc1cccc(NC(=O)CSc2nnc(NC(=O)NC3CCCCC3)s2)c1,x,x,x,3%,x,x
COc1ccc2cc(C(=O)C3CCCN(C(=O)c4cccnc4)C3)ccc2c1 (configuration not stated),-3%,-1%,-1,0%,0%,32
Cc1ccc(C)c(C(O)c2ncc(-c3ccccc3Cl)[nH]2)c1 (configuration not stated),x,x,x,5%,x,x
CC(=O)Nc1ccc2nc(NC(=O)c3ccco3)sc2c1,-7%,-15%,25*,5%,-17%,36*
COC(=O)[C@]12CCCCC=C1N(Cc1ccc(Cl)cc1Cl)C(=O)[C@H](CC(=O)NCc1ccc(OC)c(OC)c1)C2,x,x,x,4%,x,x
